Source: PubChem
The list is not random: actives were taken first. Their share in the collection is about 10%.
JMJD2A Tudor: blocks the human JMJD2A Tudor domain; AlphaScreen JMJD2A-Tudor / H3K4me3 peptide binding; 390,000 compounds, 4.4% hits; Potency, µM (highest dose often 114 µM), for inactives: top-dose activity change, negative = inhibition, usual class: inhibitors; O75164; note: potency is the fitted concentration of half-maximal effect; % is set by controls: 0 for no effect and ±100 for the full control effect; nearly all actives have a fitted effect of over 50% in size
G9a block: inhibitors of human histone lysine methyltransferase G9a; G9a H3K9 monomethylation, AlphaScreen, 2 h; AID 504332; 350,000 compounds, 8.8% hits; Potency, µM (series often up to 102 µM), without a hit: at the highest dose activity, negative = inhibition, usual class: inhibitors; note: potency is the fitted concentration of half-maximal effect; % is set by controls: 0 for no effect and ±100 for the full control effect; nearly all actives have a fitted effect of over 75% in size
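G9a (20 nM) was preincubated 15 min with compound, then reacted 2 h at room temperature with 500 nM biotin-H3K9 peptide and 20 µM SAM. Monomethyl-H3K9 detected by AlphaScreen using anti-H3K9me1 antibody.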
BAZ2B block: inhibitors of human BAZ2B bromodomain; AlphaScreen BAZ2B-H3K14Ac peptide displacement; 360,000 compounds, 4.4% hits; Potency, µM (top dose mostly 114 µM), for the others: at the highest dose activity change, negative = inhibition, actives largely listed as inhibitors; AID 504333; Q9UIF8; note: potency is the fitted concentration of half-maximal effect; % is set by controls: 0 for no effect and ±100 for the full control effect; nearly all actives have a fitted effect of over 60% in size
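Compounds, titrated to a top concentration of 110 uM, were incubated 30 min at room temperature with preformed BAZ2B/acetyl-K14 H3 peptide complex (50 nM each). Proximity signal was measured by AlphaScreen after 20 min with beads.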
CtBP-E1A blk: CtBP/E1A binding inhibition; activity change, % (test concentration not listed); 340,000 compounds, 0.49% hits; AlphaScreen GST-E1A/His-CtBP binding, 1536-well; hits give low values; AID 651724; in the data active = activity change below about -65%; inconclusive = mostly about -30% to -63%; note: % is set by controls: 0 for no effect and ±100 for the full control effect
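Steps: dispense buffer (Tris pH 8.0, NaCl 300 mM, TCEP 1 mM, BSA, Tween 20); add 5X protein mix (GST-E1A, His-CtBP, 125 nM each); pin 23 nL compound; 2 h at 37 °C, dark; add 5X beads (50 ug/mL); 1 h; read.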
HP1b binding inh: blocks HP1-beta chromodomain binding to methylated histone tails; 390,000 compounds, 0.56% hits; AlphaScreen HP1-beta / biotin-H3K9me3 peptide binding; P83916; Potency, µM (series often up to 114 µM), without a hit: top-dose activity change, negative = inhibition, most hits filed as inhibitors; note: potency is the fitted concentration of half-maximal effect; nearly all actives have a fitted effect of over 70% in size
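HP1-beta protein (50 nM final) preincubated 30 min at room temperature with biotinylated H3(1-18)K9me3 peptide (50 nM) in PBS pH 7.4, 0.01% Tween-20, then compound added for 30 min. AlphaScreen streptavidin donor/nickel chelate acceptor beads (10 ug/mL final), 30 min dark, luminescence read.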
Six1-Eya2 inh: inhibitors of human Six1/Eya2 interaction; Q15475+O00167; activity change, % (no concentration beside the values); AlphaScreen GST-Six1/His-Eya2 binding, biochemical; hits give low values; AID 651725; 360,000 compounds, 0.56% hits; in the data active = activity change below about -65%; inconclusive = mostly about -30% to -63%; note: % is set by controls: 0 for no effect and ±100 for the full control effect
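Compounds are tested against tagged Six1 and Eya2 proteins bridged by glutathione donor and nickel acceptor beads; after a one-hour incubation at 37 °C without light, AlphaScreen emission is recorded.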
The depositor's hits bear a star; ? = inconclusive; . = no result shown; ! = not confirmed by another sample; [ ] = another dose, or the depositor's remark. Unless noted, calls come from the whole dose curve; as a rule, active = well fitted inhibition curve with a large enough effect; inconclusive = small, poorly fitted or top-dose-only effect; inactive = no such curve, though single readings can be large or run the other way.

SMILES	JMJD2A Tudor	G9a block	BAZ2B block	CtBP-E1A blk	HP1b binding inh	Six1-Eya2 inh
COC(=O)C1C(O)CC[C@@H]2CN3CCc4c([nH]c5ccccc45)C3C[C@@H]12 (some centres undefined)	.	-34%[2.33 µM]	.	.	.	.
COc1ccc(NC(=O)CN2CCN(Cc3ccccc3Cl)S2(=O)=O)cc1Cl	3%	-1%[59 µM]	1%	.	37%	.
CCOc1cc(/C=N/NC(=O)c2cc(C)n(-c3ccc(F)cc3)c2C)ccc1O	-34%	.	?	.	-1%	-21
C=CC(=O)N1c2ccccc2Sc2ccc(NC(=O)OCC)cc21	-5%	.	.	4	3%	9
COc1cc(-c2nc(Cc3c(F)cccc3Cl)no2)cc(OC)c1OC	-10%	?	50µM*	46	61%	0
CN(C)c1ccc(NC(=S)NC(=O)/C=C/c2ccco2)cc1	-17%	-35%	5%	3	17%	6
CN1CCN(CCCN2c3ccccc3Sc3ccc(C(F)(F)F)cc32)CC1	?	16µM*!	35µM*	15	?	-15
c1ccc(Cc2ccc(OCCCNC3CCCC3)cc2)cc1	.	13µM*	56µM*	.	.	.
O=C(Cn1c(=O)c2cccn2c2cccnc21)NCc1ccccc1F	-20%	4%[59 µM]	-3%	.	15%	.
COc1ccc(OCCNC2CCCC2)cc1	79µM*	10µM*	?	.	15%	1
COc1ccccc1N1CCN(/N=C/c2ccc(OC)c(OC)c2OC)CC1	?	35µM*	32µM*	-19	-2%	-27
COc1ccc(NC(=O)CC(NCCc2ccccc2)C(=O)O)c(OC)c1 (centres undefined)	4.5µM*	28µM*	-30%	1	-5%	7
COc1ccc(C(=O)CC(Nc2ccc([N+](=O)[O-])cc2)c2ccc(OC)cc2)cc1 (centres undefined)	?	?	-11%	-20	-21%	-20
CN(CCc1ccccn1)Cc1ccc(Cl)cc1Cl	20µM*	-20%[0.0925 µM]	50µM*	-4	?	1
O=C(CN1CCN(c2nc(-c3ccc(F)cc3)cs2)CC1)NCc1ccc2c(c1)OCO2	?	40µM*	?	-21	-22%	-22
COc1ccc(CNC(=O)C(=O)NCc2cccnc2)cc1	-14%	.	-5%	6	20%	5
CCc1ccccc1NC(=O)CN(c1ccccc1OC)S(=O)(=O)c1ccc(C)cc1	-15%	-3%[59 µM]	5%	.	7%	.
O=Cc1ccc2oc3nc4n(c(=O)c3c(=O)c2c1)CCCS4	?	?	56µM*	?	?	?
CCOc1ccccc1NC1(c2ccccc2)C(=O)c2ccccc2C1=O	11µM*	11µM*	?	.	?	.
O=C(Nc1ccc(Cl)cc1)c1ccc2c(c1)N(Cc1ccccc1)CCS2	-2%	11%[59 µM]	1%	.	72%	.
Cc1cc(C)cc(NC(=O)c2sc3nc[nH]c(=O)c3c2C)c1	-14%	-16%[59 µM]	0%	.	20%[57 µM]	.
CCCc1nn(-c2ccccc2)c2c1C(c1cccs1)C(C#N)=C(N)O2 (centres undefined)	?	?	40µM*	-4	-27%	3
COc1ccc(C(NC(=O)/C=C/c2ccco2)c2ccc(OC)c(OC)c2)cc1OC	-26%	8.9µM*	?	-7	-12%	-9
O=C(NCc1ccco1)C1CC(c2ccccc2C(F)(F)F)=NO1 (centres undefined)	-12%	6%[59 µM]	-1%	7	33%	5
COc1cc(CO)cc(Br)c1OCC(=O)O	?	50µM*	-4%	9	30%	27
O=c1oc2ccc3ccccc3c2cc1-c1nnc(Nc2cccc(C(F)(F)F)c2)s1	-11%	?	2%	.	12%	.
COc1ccc(OC)c(NC(=O)CSc2nc3ccccc3c(=O)n2CCC(=O)NC2CCCCC2)c1	-20%	-2%[59 µM]	-1%	.	44%	.
COc1cc(/C=N/NC(=O)c2ccc3c(c2)OCCO3)c(Br)c(Br)c1O	-14%	45µM*	-27%	.	-10%[57 µM]	?
Cc1ccc(NC(=O)COC(=O)C2CC3C=CC2C3)cc1S(=O)(=O)N1CCCCC1 (centres undefined)	56µM*	14%[59 µM]	8%	3	9%	-10
